Test results published in PubChem BioAssay.
Records with an inconclusive call do not appear. Activity calls are given as the source filed them.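 The calls were made as follows, unless noted: active = viability at or below 30% in both replicate assays; inconclusive = viability at or below 30% in just one of the two assays; inactive = the rest.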

Experiments:
[1] = Her2 expression decrease, cell viability multiplex – SKBR3 breast tumor cells, AlphaScreen, ATP viability, primary screen (AID 461;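 active = Her2 level under about 52% in both replicate screens, with viability over 70% of control, limit read from the data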;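 as to Her2 level: lower value means less Her2 protein in the cells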;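 as to viability: percent of carrier control wells set as 100% viability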); conditions: SKBR3 Her2 protein level, 18-24 h, measured here: SKBR3 viability, ATP luminescence, at 10 µM
[2] = target: Receptor tyrosine-protein kinase erbB-2 (Homo sapiens) (UniProt P04626); experiment: as above; conditions: 18-24 h, at 10 µM, stronger effect = lower value
Sequence of Receptor tyrosine-protein kinase erbB-2 (Homo sapiens) (P04626 whole entry, looked up): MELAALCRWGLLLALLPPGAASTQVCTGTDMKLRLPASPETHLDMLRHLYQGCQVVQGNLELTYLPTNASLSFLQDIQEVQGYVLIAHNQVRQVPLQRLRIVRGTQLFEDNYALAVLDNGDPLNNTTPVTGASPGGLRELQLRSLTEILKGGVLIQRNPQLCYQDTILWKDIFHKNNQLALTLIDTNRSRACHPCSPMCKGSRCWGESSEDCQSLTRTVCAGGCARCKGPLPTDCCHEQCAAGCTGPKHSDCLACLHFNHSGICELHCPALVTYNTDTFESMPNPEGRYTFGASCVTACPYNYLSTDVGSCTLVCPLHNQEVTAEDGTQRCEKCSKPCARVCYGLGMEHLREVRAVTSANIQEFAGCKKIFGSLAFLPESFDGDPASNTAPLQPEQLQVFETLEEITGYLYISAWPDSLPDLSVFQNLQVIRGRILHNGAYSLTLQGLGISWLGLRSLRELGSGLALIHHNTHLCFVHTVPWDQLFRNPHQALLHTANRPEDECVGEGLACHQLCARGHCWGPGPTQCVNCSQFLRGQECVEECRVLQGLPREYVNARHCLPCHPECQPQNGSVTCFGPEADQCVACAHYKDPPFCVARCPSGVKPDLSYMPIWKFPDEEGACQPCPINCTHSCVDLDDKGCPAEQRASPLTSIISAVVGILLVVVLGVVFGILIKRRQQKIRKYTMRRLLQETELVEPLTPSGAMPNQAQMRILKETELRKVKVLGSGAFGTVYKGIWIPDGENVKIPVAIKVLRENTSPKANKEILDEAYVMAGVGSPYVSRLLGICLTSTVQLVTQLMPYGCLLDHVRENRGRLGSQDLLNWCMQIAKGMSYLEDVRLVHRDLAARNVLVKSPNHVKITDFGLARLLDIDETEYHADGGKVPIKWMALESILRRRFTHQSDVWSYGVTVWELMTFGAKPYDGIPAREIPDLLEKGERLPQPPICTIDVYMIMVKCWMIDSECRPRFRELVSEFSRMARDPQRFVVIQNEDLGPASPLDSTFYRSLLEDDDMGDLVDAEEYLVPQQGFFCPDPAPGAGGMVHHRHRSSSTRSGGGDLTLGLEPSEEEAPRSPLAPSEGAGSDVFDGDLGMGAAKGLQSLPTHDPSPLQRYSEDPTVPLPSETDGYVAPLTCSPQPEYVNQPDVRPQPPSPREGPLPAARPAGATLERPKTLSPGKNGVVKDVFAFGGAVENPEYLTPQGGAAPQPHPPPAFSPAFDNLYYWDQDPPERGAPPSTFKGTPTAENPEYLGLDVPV

[3] = reduced viability of SK-BR-3 breast cancer cells – cell-based, 24 h, human, pilot screen (AID 572;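 active = viability at or below 10% of carrier control in both of two separate runs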;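 also: compound exposure lasted between 18 and 24 h rather than exactly 24 h; 100% = carrier-treated control wells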); conditions: SK-BR-3 viability, CellTiter-Glo luminescence, at 10 µM, stronger effect = lower value
[4] = HUVEC growth inhibition – cell-based, human, primary screen (AID 575); conditions: HUVEC proliferation, CellTiter-Glo luminescence, 72 h; at 10 µM; stronger effect = lower value;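 also: 100% = median of untreated cell wells with 0.1% DMSO on each plate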
[5] = H69AR cell proliferation blockers – human, duplicate replicates, primary screen (AID 580;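 active = viability at or under a set limit in both replicates, limit being median viability minus 3 SD, cut at about 48% in these data, passing the limit was not always enough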;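 also: 100% = mean luminescence of untreated wells and 0% = no signal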); conditions: H69AR lung tumor cells viability, ATP luminescence, 72 h; at 10 µM; stronger effect = lower value
[6] = MRP1 drug-resistance reversers in H69AR cells – cell-based, doxorubicin co-treatment, pilot screen (AID 601;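 active = viability loss from added drug above about 55%, and viability with drug at most 40%, in both replicates, limit read from the data, passing the limit was not always enough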); conditions: CellTiter-Glo, 72 h, at 10 µM; for differential viability (reversal): stronger effect = higher value
[7] = yeast transport mutant growth inhibition pilot in 384-well plates, post-Golgi transport modulator project (AID 636; in the data active = inhibition above about 31%); conditions: absorbance 615 nm, about 18 h, stronger effect = higher value
[8] = growth suppression of yeast trafficking mutant, preliminary HTS, modulators of trafficking downstream of Golgi apparatus project, 1536-format plate, OD 615 nm (AID 637; in the data active = inhibition above about 30%); conditions: yeast transport mutant growth, absorbance 615 nm, 18 h; stronger effect = higher value
[9] = S. cerevisiae growth inhibition in permissive medium (OD615), pilot counter-assay for S. cerevisiae lifespan shortening project, permissive growth control (AID 705;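 active = growth inhibition above 25% in both replicates, a cutoff set 3 SD above the mean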); conditions: OD615, 24 h, at 10 µM, stronger effect = higher value
[10] = S. cerevisiae growth inhibition in restrictive medium, OD615, pilot screen, restrictive growth control, yeast lifespan reduction project (AID 706;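 active = growth inhibition above a set limit, 3 SD over mean compound inhibition, in both replicates, cut at about 43% in these data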;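 also: modified DeaD lifespan yeast strain shifted to restrictive glucose medium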); conditions: OD615, 48 h, at 10 µM, stronger effect = higher value
[11] = doxorubicin toxicity protection in MRP-1 cells – H69AR cells, CellTiter-Glo, duplicate, MRP-1 activator project, pilot screen (AID 807;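 active = viability increase at or above a cutoff of the median across tested compounds plus 3 SD, cut at about 8.5% in these data, passing the limit was not always enough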;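 also: compound pretreatment 18-22 h then 72 h combined with doxorubicin; 0% = doxorubicin alone and 100% = vehicle without doxorubicin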); conditions: H69AR viability with doxorubicin, CellTiter-Glo luminescence; at 10 µM; stronger effect = higher value
[12] = viability of HCT116 without oncogenic beta-catenin – human colon tumor cells, pilot screen (AID 823;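 active = cell viability at or below a set limit in both duplicate runs, the limit being the all-compound median minus 4 SD, cut at about 23% in these data, passing the limit was not always enough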;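 also: 0% = wells killed by 20 µM Hyamine and 100% = untreated DMSO cell wells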); conditions: HCT116 beta-catenin knockout viability, CellTiter-Glo, 60 h; at 10 µM; stronger effect = lower value
[13] = viability of PTEN-null HCT116 cells – cell-based, HCT116 clonal line, CellTiter-Glo, pilot screen (AID 824;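 active = viability at or below 27.92% in each of two runs, the all-compound median minus 4 SD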;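 also: 0% = 20 µM Hyamine control and 100% = vehicle cell control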); conditions: HCT116 PTEN-deleted viability, 60 h, at 10 µM, stronger effect = lower value
[14] = RAM pathway blockade in budding yeast – dse1pr::URA3 reporter, 5-FOA selection, pilot screen (AID 869;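 active = inhibition over a set limit, the all-compound mean plus 3 SD, in both replicate runs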;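 also: 0% = DMSO wells with no growth and 100% = 10 µM 1-NA-PP1 with full growth; RAM network block rescues cells from 5-FOA so hits raise OD615 growth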); conditions: S. cerevisiae dse1pr::URA3 5-FOA growth, OD615, 2 d; at 10 µM; stronger effect = higher value; strain carries analog-sensitive mutant Cbk1 kinase
[15] = RAM signaling pathway blockade in yeast – S. cerevisiae, Pdr1DBD-CYC8 efflux-inhibited sensitized strain, primary screen (AID 1298;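 active = RAM network inhibition above 8.4% in each of two replicates, 3 SD over the compound average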;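 also: 0% = DMSO untreated cells without growth and 100% = 10 µM 1-NA-PP1 full growth; higher means more yeast growth rescued from 5-FOA killing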); conditions: S. cerevisiae cbk1-as DSE1-URA3 strain, 5-FOA growth OD615, 2 d; at 50 µM; stronger effect = higher value
[16] = H69AR cells + 2 uM doxorubicin, measured here: viability with 2 uM doxorubicin, stronger effect = lower value
[17] = H69AR cells, compound alone cytotoxicity

Row | SMILES | viability [1] [%] | Her2 level [2] | viability [3] | viability [4] | viability [5] | differential viability (reversal) ([6]; H69AR cells + 2 uM doxorubicin) | viability [6, 16] [%] | viability [6, 17] [%] | inhibition [7] | inhibition [8] | growth inhibition [9] | growth inhibition [10] | viability increase [11] | viability [12] | viability [13] | inhibition [14] | RAM network inhibition [15]
1 | O=C(Nc1ccc2c(c1)OCCO2)NC1CCCCC1 | 126 | 98.5% (inactive) | 126% (inactive) | 89.5% (inactive) | 85.9% (inactive) | 3.18% (inactive) | 82.7 | 85.9 | -4.27% (inactive) | -1.13% (inactive) | -1.73% (inactive) | 4.4% (inactive) | -0.85% (inactive) | 86.8% (inactive) | 85.5% (inactive) | 1.55% (inactive) | -0.57% (inactive)
2 | COc1ccc(CCNC(=O)CSc2nnnn2-c2ccccc2OC)cc1OC | 91 | 99.5% (inactive) | 91% (inactive) | 102% (inactive) | 90.1% (inactive) | 0.99% (inactive) | 89.1 | 90.1 | -7.33% (inactive) | -0.5% (inactive) | -2.03% (inactive) | 2.95% (inactive) | -2.14% (inactive) | 86.9% (inactive) | 92.3% (inactive) | 1.64% (inactive) | 6.51% (inactive)
3 | Cc1ccc(C)n1-n1c(C)nc2sc(-c3ccccc3)cc2c1=O | 89 | 106% (inactive) | 89% (inactive) | 80.3% (inactive) | 81.9% (inactive) | -8.97% (inactive) | 90.8 | 81.9 | -0.38% (inactive) | 2.67% (inactive) | -3.25% (inactive) | -27.4% (inactive) | 1.12% (inactive) | 54.6% (inactive) | 61% (inactive) | 0.52% (inactive) | 9.68% (inactive)
4 | Cc1cc(C)n(-c2ccc(N3CCOCC3)nn2)n1 | 108 | 99% (inactive) | 108% (inactive) | 98.1% (inactive) | 89.5% (inactive) | -4.32% (inactive) | 93.8 | 89.5 | 0% (inactive) | 0% (inactive) | 1.14% (inactive) | 10.2% (inactive) | -0.17% (inactive) | 103% (inactive) | 101% (inactive) | 0.245% (inactive) | -0.52% (inactive)
5 | CCC(=O)c1cc(F)c(N2CCN(C(=O)c3ccco3)CC2)cc1C | 82 | 90.5% (inactive) | 82% (inactive) | 91.2% (inactive) | 87.9% (inactive) | -8.33% (inactive) | 96.3 | 87.9 | -0.8% (inactive) | 2.13% (inactive) | -10.3% (inactive) | -0.62% (inactive) | -0.95% (inactive) | 97.9% (inactive) | 88.3% (inactive) | 1.4% (inactive) | 0.21% (inactive)
6 | COc1ccc(-c2noc(COc3ccc(Cl)c(C)c3)n2)cc1 | 91 | 115% (inactive) | 91% (inactive) | 99.6% (inactive) | 88.4% (inactive) | 4.7% (inactive) | 83.7 | 88.4 | -5.07% (inactive) | -7.38% (inactive) | -7.56% (inactive) | -29% (inactive) | 0.12% (inactive) | 101% (inactive) | 91.5% (inactive) | 6.36% (active) | 8.54% (inactive)
7 | Brc1ccccc1-c1nc(-c2ccccc2)no1 | 88 | 84.5% (inactive) | 88% (inactive) | 89.1% (inactive) | 74.3% (inactive) | -8.99% (inactive) | 83.3 | 74.3 | -2.6% (inactive) | -8% (inactive) | -7.54% (inactive) | 8.43% (inactive) | -5.68% (inactive) | 72% (inactive) | 70.6% (inactive) | 0.565% (inactive) | 3.53% (inactive)
8 | CCSC1=C(C#N)C(c2ccccc2OC)CC(=O)N1 (stereo not given) | 92 | 97.5% (inactive) | 92% (inactive) | 86.3% (inactive) | 99.8% (inactive) | 6.97% (inactive) | 92.8 | 99.8 | -1.73% (inactive) | -2.33% (inactive) | -3.36% (inactive) | 0.71% (inactive) | 0.28% (inactive) | 94.1% (inactive) | 91.6% (inactive) | 1.78% (inactive) | 1.8% (inactive)
9 | COc1ccc(NC(=O)CSc2nnc(-c3ccccc3)n2N)cc1 | 97.5 | 87.5% (inactive) | 97.5% (inactive) | 94.7% (inactive) | 93.6% (inactive) | 17.2% (inactive) | 76.4 | 93.6 | -7.87% (inactive) | -0.16% (inactive) | 0.265% (inactive) | 3.57% (inactive) | 0.58% (inactive) | 101% (inactive) | 108% (inactive) | 1.12% (inactive) | 3.84% (inactive)
10 | CCOC(=O)c1ccccc1NC(=O)c1cccnc1 | 83 | 117% (inactive) | 83% (inactive) | 94.8% (inactive) | 96.1% (inactive) | 1.67% (inactive) | 94.4 | 96.1 | 1.95% (inactive) | -4.59% (inactive) | -11.9% (inactive) | -21.3% (inactive) | 0.06% (inactive) | 104% (inactive) | 102% (inactive) | 1.57% (inactive) | 2.22% (inactive)
